Screens (PubChem BioAssay)
ROS inducer – inducers of reactive oxygen species in cancer cells. U2OS ROS induction, H2DCF-DA fluorescence. ROS induction (% of piperlongumine), % at 10 µM. hit rate 2% among 46,000; in the data active means ROS induction above about 79%, passing the limit was not always enough
Numbers stand for hits; . = inactive. Shown is part of a subset that was picked to be rich in hits.

SMILES	ROS inducer
CCOc1cc(C)c(S(=O)(=O)NCCN2CCOCC2)cc1C	.
C[C@H]1CN([C@@H](C)CO)C(=O)c2cccc(N(C)C)c2O[C@@H]1CN(C)S(=O)(=O)c1ccc(F)cc1	.
COCCn1c(C)cc(C=C2C(=O)N(C)C(=S)N(C)C2=O)c1C	.
CCCc1cc(NCCc2ccccc2)n2c(nc3ccccc32)c1C#N	92
C[C@@H]1CN([C@H](C)CO)C(=O)c2cc(NC(=O)NC3CCCCC3)ccc2O[C@@H]1CN(C)Cc1ccc(-c2ccccc2)cc1	.
[N-]=[N+]=NCc1ccccc1C[C@@]1(C(=O)N2CCOCC2)N=C(c2ccc(OCCCO)cc2)O[C@@H]1c1ccccc1	.
Cc1ccc(S(=O)(=O)Nc2ccc3c(c2)CC(=O)N([C@H](C)CO)C[C@@H](C)[C@@H](CN(C)Cc2ccc(C(F)(F)F)cc2)O3)cc1	.
COc1ccc(NC(=O)N(C)C[C@@H]2Oc3ccc(NC(=O)NC(C)C)cc3C(=O)N([C@H](C)CO)C[C@@H]2C)cc1	.
C[C@H](CO)N1C[C@H](C)[C@H](CN(C)Cc2ccc(-c3ccccc3)cc2)Oc2ccc(NC(=O)Nc3cccc4ccccc34)cc2C1=O	.
C[C@@H]1CN([C@@H](C)CO)C(=O)c2cccc(NC(=O)CCCCCC(=O)Nc3ccccc3N)c2O[C@H]1CN(C)Cc1ccc(Oc2ccccc2)cc1	133.2
COC(=O)c1ccccc1NC(=O)c1nc2nc(C)cc(C(F)F)n2n1	.
CCCc1cc(N2CCN(c3ccccc3)CC2)n2c(nc3ccccc32)c1C#N	.
CC(C)NC(=O)N(C)C[C@@H]1Oc2ccc(NC(=O)Nc3ccccc3)cc2CC(=O)N([C@H](C)CO)C[C@H]1C	.
COc1ccc(S(=O)(=O)Nc2ccc3c(c2)CC(=O)N([C@H](C)CO)C[C@@H](C)[C@@H](CN(C)S(=O)(=O)c2cn(C)cn2)O3)cc1	.
C[C@H](CO)N1C[C@H](C)[C@H](CN(C)C(=O)NC2CCCCC2)Oc2ncc(-c3ccccc3)cc2C1=O	.
CCOC(=O)C1=CN(c2ccc(C)c(C)c2)C=C(C(=O)OCC)C1c1ccccc1F	95.9
COc1ccc(NC(=O)Nc2ccc3c(c2)C(=O)N([C@H](C)CO)C[C@H](C)[C@@H](CN(C)Cc2ccc(C(=O)O)cc2)OCCCC[C@@H](C)O3)cc1	.
C[C@H](CO)N1C[C@H](C)[C@@H](CN(C)Cc2ccc(C(F)(F)F)cc2)Oc2ccc(NS(=O)(=O)c3ccc(Cl)cc3)cc2C1=O	.
Cc1noc(C)c1NC(=O)N(C)C[C@H]1Oc2ccc(NC(=O)Cn3cnnn3)cc2CC(=O)N([C@@H](C)CO)C[C@H]1C	.
COc1ccccc1-c1cc(C(F)F)n2ncc(C(=O)NCc3cccnc3)c2n1	116
COCCOC(=O)N1C(=O)[C@@]2(c3cc(C#Cc4ccc(OC)cc4)ccc31)[C@H](c1ccccc1OCCO)N1[C@H](c3ccccc3)[C@H](c3ccccc3)OC(=O)[C@H]1[C@@H]2C(=O)N1CCc2cc(OC)c(OC)cc2C1	112
N#Cc1cc2c(OCC(O)CN3CCN(C(c4ccccc4)c4ccccc4)CC3)cccc2[nH]1 (stereo unspecified)	.
C[C@@H]1CN([C@H](C)CO)C(=O)Cc2cc(NS(=O)(=O)c3cn(C)cn3)ccc2O[C@@H]1CN(C)Cc1ccc(-c2ccccc2)cc1	.
Cc1nn(CC(=O)Nc2ccc(F)cc2)c(C)c1[N+](=O)[O-]	.
O=C(CNS(=O)(=O)c1ccccc1)Nc1ccc(I)cc1	.
SMILES	ROS inducer
COc1cccc(OC)c1/C=N/NC(=O)c1cccc(C(=O)NO)c1	.
O=C(CCSc1nc(-c2ccccc2)cs1)Nc1ccccc1	106
CS(=O)(=O)N(CC(=O)Nc1ccccc1C(=O)O)c1cccc(C(F)(F)F)c1	.
CN1CCN(CCCn2c(-c3ccccc3)cn3c4ccccc4nc23)CC1	.
N#Cc1c(C(F)(F)F)cc(-c2cccs2)nc1SCC(=O)Nc1ccccc1C(F)(F)F	.
COc1cc2c(cc1OC)CN(C(=O)[C@H]1[C@@H]3C(=O)O[C@@H](c4ccccc4)[C@@H](c4ccccc4)N3[C@@H](c3ccc(O)cc3)[C@]13C(=O)Nc1ccc(C#CC4(O)CCCCCC4)cc13)CC2	.
CCOC(=O)C1=C(Cn2ccc(C(F)(F)F)n2)NC(=O)NC1c1cc(C)ccc1C (stereo unspecified)	.
O=C(Nc1ccc2ccccc2c1)/C(=C/c1ccco1)c1ccccc1	.
Cc1ccc(OCC(=O)Nc2ccc3oc(-c4cccnc4)nc3c2)c(C)c1	.
CC(C)(C)OC(=O)CC[C@]12N=C(c3ccc(OCCCO)cc3)O[C@H]1c1ccccc1CN(Cc1ccccc1)C2=O	.
Cc1ccccc1NC(=O)C(=O)NCc1cccnc1	.
Cc1ccccc1NC(=O)CCCn1sc2ccccc2c1=O	.
COC(=O)c1c(NC(=O)C2CC(=O)NN2Cc2ccccc2)sc2c1CCC2 (stereo unspecified)	149
CC(C)NC(=O)N(C)C[C@H]1Oc2c(NC(=O)c3cnccn3)cccc2C(=O)N([C@H](C)CO)C[C@H]1C	.
Cc1ccc(S(=O)(=O)N(C)C[C@@H]2Oc3ccc(NC(=O)Nc4ccccc4)cc3CC(=O)N([C@H](C)CO)C[C@@H]2C)cc1	.
C[C@H]1CN([C@@H](C)CO)C(=O)Cc2cc(NS(C)(=O)=O)ccc2O[C@H]1CN(C)Cc1ccccc1	.
C[C@@H]1CN([C@H](C)CO)C(=O)c2cccc(NC(=O)c3ccc(-c4nccs4)cc3)c2O[C@H]1CN(C)Cc1ccc(C(F)(F)F)cc1	105.3
COC(=O)c1sc2nc(C)cc(C(F)(F)F)c2c1N	.
C=CC[C@]12N=C(c3ccc(OCCCO)cc3)O[C@H]1c1ccccc1CN(CCS(=O)(=O)c1ccccc1)C2=O	.
C[C@@H]1CN([C@H](C)CO)C(=O)c2cccc(NC(=O)c3nc4ccccc4s3)c2O[C@@H]1CN(C)S(=O)(=O)c1cn(C)cn1	.
C[C@@H]1CN([C@@H](C)CO)C(=O)c2cc(NC(=O)Nc3ccccc3)ccc2O[C@@H]1CN(C)Cc1ccc(C(=O)O)cc1	.
Cc1ccc(S(=O)(=O)N(C)C[C@@H]2Oc3ccc(NC(=O)CCN4CCOCC4)cc3CC(=O)N([C@H](C)CO)C[C@H]2C)cc1	.
COc1ccc(NC(=O)CCn2nc(-c3ccccc3)c3ccccc3c2=O)cc1C(N)=O	.
C[C@@H]1CN([C@@H](C)CO)C(=O)c2cccc(N(C)C)c2O[C@@H]1CN(C)C(=O)Nc1ccc2c(c1)OCO2	.
C[C@@H]1CC[C@]2(C(=O)O[C@@H]3O[C@H](CO[C@@H]4O[C@H](CO)[C@@H](O[C@@H]5O[C@@H](C)[C@H](O)[C@@H](O)[C@H]5O)[C@H](O)[C@H]4O)[C@@H](O)[C@H](O)[C@H]3O)CC[C@]3(C)C(=CCC4[C@@]5(C)C[C@@H](O)[C@H](O)[C@@](C)(CO)C5CC[C@]43C)C2[C@H]1C (stereo partly specified)	.
SMILES	ROS inducer
Cc1cccc(CN(C)C[C@@H]2Oc3ncc(-c4cccc(C(F)(F)F)c4)cc3C(=O)N([C@H](C)CO)C[C@@H]2C)c1	104
CCn1c(SCC(=O)Nc2cccc(Br)c2)nnc1-c1ccncc1	.
C[C@H]1CN([C@@H](C)CO)C(=O)Cc2cc(NC(=O)NC3CCCCC3)ccc2O[C@@H]1CN(C)S(=O)(=O)c1ccccc1	.
O=C1O[C@@H](c2ccccc2)[C@@H](c2ccccc2)N2[C@@H](c3ccc(OCCO)cc3)[C@]3(C(=O)Nc4ccc(C#CCCO)cc43)[C@@H](C(=O)N3CCCCCCC3)[C@H]12	.
COc1cc(OC)c(/C=N/NC(=O)c2cccc(C(=O)NO)c2)c(OC)c1	.
[N-]=[N+]=NCc1ccccc1C[C@@]1(C(=O)NCc2ccccc2)N=C(c2ccc(OCCCO)cc2)O[C@@H]1c1ccccc1	118
C[C@H]1CN([C@@H](C)CO)C(=O)Cc2cc(NC(=O)Nc3ccc(C(F)(F)F)cc3)ccc2O[C@H]1CN(C)S(=O)(=O)c1ccc(F)cc1	.
O=C(CN1C(=O)c2cccc3cccc1c23)Nc1cccc([N+](=O)[O-])c1	.
O=c1oc2ccc3ccccc3c2cc1-c1nn(-c2ccccc2)cc1/C=N/O	.
